This note sets out measurements from the supplement of paper PMC6658780.

Structures can show the parent of a compound that is named as a salt. ± gives the standard deviation of the averaged measurements.

The subject of the first assay is Escherichia coli ATCC BAA-2469. Description: percent growth inhibition of drug alone vs DMSO control; higher = more growth inhibition. Conditions: antibiotic (0.125x MIC): none (0.1% DMSO); 7 µM. The method, then: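 Prestwick drugs tested at 20 uM and 7 uM with an antibiotic at 0.125x MIC (16 mg/L when MIC >128 mg/L) against E. coli ATCC BAA-2469 (NDM-1) in CAMHB, 384-well plates, duplicate runs. Percent growth inhibition was computed from OD600 (24 h minus 0 h) relative to DMSO wells. Drug + DMSO-only wells are also given. […]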
As to `Nc1nc(O)c2ncn(CCC(CO)CO)c2n1` [Penciclovir], the “percent growth inhibition of drug alone” value is 1.39 ± 3.5%.
For the molecule `Oc1c(Cl)cc(Cl)c2cccnc12` [Chloroxine], the “percent growth inhibition of drug alone” value stood at 13.1 ± 9.1%.
As for `O=C1NCCN1c1ncc([N+](=O)[O-])s1` [Niridazole], the “percent growth inhibition of drug alone” value worked out at 19.9 ± 7.6%.
As to `CC[C@H]1OC(=O)[C@H](C)[C@@H](O[C@H]2C[C@@](C)(OC)[C@@H](O)[C@H](C)O2)[C@H](C)[C@@H](O[C@@H]2O[C@H](C)C[C@H](N(C)C)[C@H]2O)[C@](C)(O)C[C@@H](C)CN(C)[C@H](C)[C@@H](O)[C@]1(C)O` [Azithromycin], the “percent growth inhibition of drug alone” value amounted to 22.2 ± 12%.
The same measure, in the same setting: in the case of `CS(=O)(=O)c1ccc([C@@H](O)[C@@H](CF)NC(=O)C(Cl)Cl)cc1` [Florfenicol] it was 21.5 ± 9.2%; in that of `CCCCNc1c(C(=O)OCC)c(C)nc2c1cnn2CC` [Tracazolate hydrochloride], 3.29 ± 0.5%.
For `NS(=O)(=O)c1cc2c(cc1C(F)(F)F)NC(Cc1ccccc1)NS2(=O)=O` (configuration not stated) [Bendroflumethiazide], the “percent growth inhibition of drug alone” value was -1.67 ± 1.1%.
`CCC[C@@H]1C[C@@H](C(=O)N[C@@H]([C@H]2O[C@H](SC)[C@H](O)[C@@H](O)[C@H]2O)[C@H](C)Cl)N(C)C1` [Clindamycin hydrochloride]: the “percent growth inhibition of drug alone” value amounted to 12.8 ± 13%.
Same read-out and setting: in the case of `CC1CS(=O)(=O)CCN1/N=C/c1ccc([N+](=O)[O-])o1` (configuration not stated) [Nifurtimox] it was 1.01 ± 1.2%; in that of `CS(=O)(=O)c1ccc([C@@H](O)[C@@H](CO)NC(=O)C(Cl)Cl)cc1` [Thiamphenicol], 4.47 ± 3.6%.
On to `O=C1CN(/N=C/c2ccc([N+](=O)[O-])o2)C(=O)N1` [Nitrofurantoin], for which the “percent growth inhibition of drug alone” value came out at 5.87 ± 5.7%.
As to `Oc1c(Cl)cc(Cl)c(Cl)c1Cc1c(O)c(Cl)cc(Cl)c1Cl` [Hexachlorophene], the “percent growth inhibition of drug alone” value turned out to be 9.96 ± 8.8%.
Still for that read-out and setting: the same measure for `O=C1c2c(O)ccc(O)c2C(=O)c2c(NCCNCCO)ccc(NCCNCCO)c21` [Mitoxantrone dihydrochloride]: 7.78 ± 5.1%.

The same assay, now with this note: antibiotic (0.125x MIC): none (0.1% DMSO); 20 µM.
On to `Nc1nc(O)c2ncn(CCC(CO)CO)c2n1` [Penciclovir], for which the “percent growth inhibition of drug alone” value was -1.4 ± 2.5%.
As to `Oc1c(Cl)cc(Cl)c2cccnc12` [Chloroxine], the “percent growth inhibition of drug alone” value stood at 102 ± 8%.
The same measure, in the same setting: the same measure for `CCCCNc1c(C(=O)OCC)c(C)nc2c1cnn2CC` [Tracazolate hydrochloride]: -0.173 ± 5.2%.
As for `NS(=O)(=O)c1cc2c(cc1C(F)(F)F)NC(Cc1ccccc1)NS2(=O)=O` (configuration not stated) [Bendroflumethiazide], the “percent growth inhibition of drug alone” value is -1.13 ± 2.1%.
The same measure, in the same setting: in the case of `CCC[C@@H]1C[C@@H](C(=O)N[C@@H]([C@H]2O[C@H](SC)[C@H](O)[C@@H](O)[C@H]2O)[C@H](C)Cl)N(C)C1` [Clindamycin hydrochloride] it was 35.5 ± 16%; in that of `CC1CS(=O)(=O)CCN1/N=C/c1ccc([N+](=O)[O-])o1` (configuration not stated) [Nifurtimox], 1.15 ± 4.3%; in that of `CO[C@H]1/C=C/O[C@@]2(C)Oc3c(C)c(O)c4c(O)c(c(/C=N/N5CCN(C6CCCC6)CC5)c(O)c4c3C2=O)NC(=O)/C(C)=C\C=C\[C@H](C)[C@H](O)[C@@H](C)[C@@H](O)[C@@H](C)[C@H](OC(C)=O)[C@@H]1C` [Rifapentine], 112 ± 10%.
Consider `O=C1OCCN1/N=C/c1ccc([N+](=O)[O-])o1` [Furazolidone], for which the “percent growth inhibition of drug alone” value was 115 ± 13%.
For the molecule `Nc1ncn(C2OC(CO)C(O)C2O)c(=O)n1` (configuration not stated) [Azacytidine-5], the “percent growth inhibition of drug alone” value was found to be 111 ± 10%.
